Rows were chosen to be rich in hits. Some 2.8% of all compounds tested hit in one or more screens of this group.
TRPM1 prom inh: MITF TRPM1 promoter inhibition in SK-MEL-5 cells. SK-MEL-5 TRPM1 promoter luciferase, 24 h. actives 0.83% (n = 330,000). inhibition, % at 12.5 µM;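 active = mean inhibition across replicates of 60% or more, whatever share of single replicates reaches that level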
Beta2AR agonist: human beta-2 adrenergic receptor agonism by FAP; actives 0.43% (n = 340,000); response, % (concentration not given with the values); P07550; AID 504454; Am2.2-beta2AR cells, FAP receptor internalization, flow cytometry;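 active = response above a set limit, near 3 SD of response in nonfluorescent compounds, cut at about 42% in these data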
Target sequence (P07550 whole entry, looked up): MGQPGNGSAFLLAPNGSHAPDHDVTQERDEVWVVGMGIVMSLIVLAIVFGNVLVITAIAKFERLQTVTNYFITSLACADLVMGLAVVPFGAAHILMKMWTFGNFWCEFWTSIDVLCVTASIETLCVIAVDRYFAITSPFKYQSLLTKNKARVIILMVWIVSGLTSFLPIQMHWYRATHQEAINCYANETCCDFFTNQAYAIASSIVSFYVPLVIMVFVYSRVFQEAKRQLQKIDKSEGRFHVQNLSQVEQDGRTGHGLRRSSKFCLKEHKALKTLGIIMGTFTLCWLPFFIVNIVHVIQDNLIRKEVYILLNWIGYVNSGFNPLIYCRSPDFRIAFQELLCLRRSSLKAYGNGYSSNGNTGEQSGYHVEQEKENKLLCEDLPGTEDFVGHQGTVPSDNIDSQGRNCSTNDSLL
Peg3 promoter: reduces Peg3 promoter-driven luciferase expression in HeLa; HeLa PEG-Prom luciferase reporter, luminescence, overnight; actives 1.7% (n = 360,000); inhibition, % at 20 µM;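 active = inhibition of at least 50% at 20 µM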
CF NFkB block: inhibitors of cystic fibrosis induced NF-kB; actives 0.86% (n = 360,000); inhibition, % at 5 µM; KKLEB NF-kB-GFP reporter, PAF-induced, GFP fluorescence overnight;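 active = at least 50% inhibition at 5 µM, scaled per plate between neutral and stimulator controls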;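 also: PAF is a Pseudomonas aeruginosa culture filtrate used as stimulus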
HIF-2a block: inhibitors of HIF-2a; 786-0 RCC cells HIF-2a reporter, luciferase luminescence, overnight; inhibition, % at 18.8 µM; actives 0.72% (n = 360,000);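 active = inhibition of the luminescence signal of 40% or more relative to plate controls, in a single-dose primary screen at 18.75 µM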
KKLEB tox: counter-screen for CF NF-kB inhibitors: cytotoxicity. actives 0.36% (n = 360,000). activity change (cytotoxicity), % at 5 µM. KKLEB CF airway cells viability, ATPlite luminescence, overnight; stronger effect = lower value; cells stimulated with P. aeruginosa culture filtrate. AID 602141;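 active = corrected activity change at or below -50% at 5 µM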
CF NFkB conf: confirmation of cystic fibrosis induced NF-kB inhibitors. inhibition, % at 5 µM. actives 64% (n = 1,300). shares compounds with CF NFkB block. KKLEB CF airway cells, PAF-induced NF-kB-GFP fluorescence, overnight; in the data active = inhibition above about 40%;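 also: stimulus PAF is a Pseudomonas aeruginosa filtrate and not platelet activating factor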
A number is an active result; 0 = inactive; - = no result given.

SMILES	TRPM1 prom inh	Beta2AR agonist	Peg3 promoter	CF NFkB block	HIF-2a block	KKLEB tox	CF NFkB conf
O=C(c1c[nH]c2ccccc12)C(Cl)c1ccccc1 (stereo not drawn)	0	0	0	63	0	0	42
COc1cc(NC(=O)CCn2c(=S)[nH]c3ccccc3c2=O)cc(OC)c1OC	-	-	0	0	0	0	-
COc1ccc(NC(=O)CNc2ccc(OC)c(S(=O)(=O)N3CCOCC3)c2)cc1	-	-	0	0	0	0	-
Cc1onc(-c2c(F)cccc2Cl)c1C(=O)Nc1ccc(S(=O)(=O)N2CCOCC2)cc1	0	0	0	0	0	0	-
c1ccc(Nc2ccccc2Nc2ccccn2)nc1	0	0	0	0	0	0	-
CC(=O)N1CCC(C(=O)N2c3ccccc3N=C(c3ccc4c(c3)OCO4)C2C(=O)NCc2ccccc2)CC1 (stereo not drawn)	-	-	-	-	0	-	-
O=C(N/N=C/c1ccccc1C(=O)O)c1ccc(COc2cccc3cccnc23)cc1	0	0	0	0	0	0	-
CCc1nc2ccc(C(=O)NCc3ccccc3OC)cn2c1N(CC)Cc1cccc(Br)c1	-	-	0	0	0	0	-
COc1ccc(-c2cnc3c(NC(C)=O)cc(-c4cc(F)ccc4OC)cn23)cc1OC	-	-	0	0	0	0	-
CCc1c(C)nc2ccc(Br)cc2c1SCCC#N	0	0	0	73.2	0	0	89.2
CS(=O)(=O)Nc1cccc(-c2cc(NC=O)c3ncc(-c4ccc(F)cc4)n3c2)c1	-	-	0	52	0	0	53
Cn1cc([N+](=O)[O-])c(C(=O)Nc2ccc(-c3nc4ccccc4o3)cc2)n1	0	0	50.6	67.8	0	0	0
CCOc1ccccc1N1CCN(C(=O)c2cc(-c3cc(OC)ccc3OC)nc3ccccc23)CC1	0	0	0	64.8	0	0	63.4
N=C1N(c2ccccc2)C(=S)C(=Nc2ccccc2)N1c1ccccc1	0	0	74.3	67.2	0	0	81.2
COc1cc(NC(=O)c2cc(C)on2)cc(C(=O)Nc2cccc(C(F)(F)F)c2)c1	0	0	0	0	0	0	-
COc1ccc(C2=Nn3c(nnc3-c3ccccc3OC)SC2)cc1OC1CCOC1 (stereo not drawn)	63	0	0	58	0	0	81
COCCCNC(=O)C[C@@H]1C[C@@]2(C(=O)OC)CCCCC=C2N(CCC2=CCCCC2)C1=O	-	-	-	-	0	-	-
Cc1cccc(C(=O)N[C@H](C(=O)Nc2nc3ccccc3[nH]2)C(C)C)c1	0	0	0	65.7	0	0	83.4
COc1ccc(NC(=O)Nc2cccc3c2O[C@H](CN(C)Cc2ccc(-c4ccccc4)cc2)[C@@H](C)CN([C@H](C)CO)C3=O)cc1	0	0	94	59	0	0	0
Cc1c(N=C2N=C(NC(=O)Nc3ccc(Cl)cc3)c3ccccc32)c(=O)n(-c2ccccc2)n1C	0	0	0	51.2	0	0	0
Cn1c(-c2cccs2)nc2ccccc21	0	0	0	0	0	0	-
Cc1onc(-c2c(F)cccc2Cl)c1C(=O)Nc1cc(S(=O)(=O)N2CCCCC2)ccc1O	0	0	0	56	0	0	48
C=C1C[C@H]2[C@@H]3C=C(C)C4=CC(=O)CC[C@]4(C)[C@H]3CC[C@]2(C)[C@@]1(OC(C)=O)C(C)=O	0	0	0	67.7	0	0	0
COc1cc(-c2cc(NC=O)c3ncc(-c4ccc(F)cc4)n3c2)cc(OC)c1OC	-	-	0	0	0	0	-
CCC(=O)Nc1sc2c(c1C(N)=O)CCN(C(C)=O)C2	-	0	0	0	0	0	-
CC(=O)Nc1ccc(S(=O)(=O)NCCc2ccc3c(c2)OCCO3)cc1	-	-	0	0	0	0	-
Cc1ccc(CN2CCN(CC(=O)O)C2=O)cc1	0	0	0	0	0	0	-
COc1cccc(-c2sc3ccccc3c2-c2ccc(OCCN3CCCC3)cc2)c1	0	0	100	54	0	0	0
O=C(c1[nH]c(C(F)(F)F)nc1-c1ccccc1)N1CCN(c2c(Cl)cncc2Cl)CC1	-	-	0	64.1	0	0	56.9
